Results as given in PubChem BioAssay.
Activity calls are given as the source filed them.

Columns and labels:
[1] = system: Plasmodium falciparum Sir2 (PF13_0152, Sir2A); assay: Plasmodium falciparum Sir2A binding compounds – biochemical, small-molecule microarray, 635 nm fluorescence, primary screen (AID 1098); conditions: fluorescence 635 nm, higher = more signal;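 further: score merges spot fluorescence intensity with its signal-to-noise ratio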
[2] = probe aDKK1 binding to arrayed compounds – biochemical, biotinylated probe, 635/667 nm fluorescence, primary screen (AID 1099); conditions: small-molecule microarray, higher = more signal;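 further: score merges 667nm spot fluorescence with signal to noise across triplicate slides; reference of the scale not given here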
[3] = probe aCHRDL2 binding to arrayed compounds – biochemical, biotinylated probe, 635/667 nm fluorescence, primary screen (AID 1100); conditions: small-molecule microarray, higher = more signal
[4] = change in splice reporter luminescence, either direction, cell-based, HEK293, spliceosome inhibition project, primary screen (AID 1101); conditions: HEK293 splicing luciferase reporter, 24 h, higher = more signal, called active from +8 up or from −8 down;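 further: HEK293 cells carrying a splicing-competent luciferase reporter gene; test concentration not given here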
[5] = target: Fibroblast growth factor 10 (Homo sapiens) (UniProt O15520); assay: compounds binding fibroblast growth factor 10 – biochemical, small-molecule microarray, 635 nm fluorescence, primary screen (AID 1102); conditions: FGF10 binding, fluorescence 635 nm, higher = more signal
Chain of Fibroblast growth factor 10 (Homo sapiens) (O15520 whole entry, looked up): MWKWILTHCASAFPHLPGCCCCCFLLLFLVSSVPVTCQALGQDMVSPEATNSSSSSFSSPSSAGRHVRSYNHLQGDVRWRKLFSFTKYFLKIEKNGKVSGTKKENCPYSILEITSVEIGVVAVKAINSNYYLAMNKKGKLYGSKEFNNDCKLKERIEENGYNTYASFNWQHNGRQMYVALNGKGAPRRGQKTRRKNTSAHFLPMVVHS

[6] = system: glycogen synthase kinase-3 (GSK3A per assay name; protocol says GSK3B); assay: compounds binding glycogen synthase kinase-3 – biochemical, small-molecule microarray, 635 nm fluorescence, GSK3A, primary screen (AID 1103); conditions: fluorescence 635 nm, higher = more signal; further: the record names both GSK3A and GSK3B
[7] = target: Epidermal growth factor receptor (Homo sapiens) (UniProt P00533); assay: compounds binding epidermal growth factor receptor – biochemical, small-molecule microarray, 635 nm fluorescence, primary screen (AID 1104); conditions: EGFR binding, higher = more signal;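 further: score merges 667 nm emission intensity with spot signal to noise over triplicate slides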
Chain of Epidermal growth factor receptor (Homo sapiens) (P00533 whole entry, looked up): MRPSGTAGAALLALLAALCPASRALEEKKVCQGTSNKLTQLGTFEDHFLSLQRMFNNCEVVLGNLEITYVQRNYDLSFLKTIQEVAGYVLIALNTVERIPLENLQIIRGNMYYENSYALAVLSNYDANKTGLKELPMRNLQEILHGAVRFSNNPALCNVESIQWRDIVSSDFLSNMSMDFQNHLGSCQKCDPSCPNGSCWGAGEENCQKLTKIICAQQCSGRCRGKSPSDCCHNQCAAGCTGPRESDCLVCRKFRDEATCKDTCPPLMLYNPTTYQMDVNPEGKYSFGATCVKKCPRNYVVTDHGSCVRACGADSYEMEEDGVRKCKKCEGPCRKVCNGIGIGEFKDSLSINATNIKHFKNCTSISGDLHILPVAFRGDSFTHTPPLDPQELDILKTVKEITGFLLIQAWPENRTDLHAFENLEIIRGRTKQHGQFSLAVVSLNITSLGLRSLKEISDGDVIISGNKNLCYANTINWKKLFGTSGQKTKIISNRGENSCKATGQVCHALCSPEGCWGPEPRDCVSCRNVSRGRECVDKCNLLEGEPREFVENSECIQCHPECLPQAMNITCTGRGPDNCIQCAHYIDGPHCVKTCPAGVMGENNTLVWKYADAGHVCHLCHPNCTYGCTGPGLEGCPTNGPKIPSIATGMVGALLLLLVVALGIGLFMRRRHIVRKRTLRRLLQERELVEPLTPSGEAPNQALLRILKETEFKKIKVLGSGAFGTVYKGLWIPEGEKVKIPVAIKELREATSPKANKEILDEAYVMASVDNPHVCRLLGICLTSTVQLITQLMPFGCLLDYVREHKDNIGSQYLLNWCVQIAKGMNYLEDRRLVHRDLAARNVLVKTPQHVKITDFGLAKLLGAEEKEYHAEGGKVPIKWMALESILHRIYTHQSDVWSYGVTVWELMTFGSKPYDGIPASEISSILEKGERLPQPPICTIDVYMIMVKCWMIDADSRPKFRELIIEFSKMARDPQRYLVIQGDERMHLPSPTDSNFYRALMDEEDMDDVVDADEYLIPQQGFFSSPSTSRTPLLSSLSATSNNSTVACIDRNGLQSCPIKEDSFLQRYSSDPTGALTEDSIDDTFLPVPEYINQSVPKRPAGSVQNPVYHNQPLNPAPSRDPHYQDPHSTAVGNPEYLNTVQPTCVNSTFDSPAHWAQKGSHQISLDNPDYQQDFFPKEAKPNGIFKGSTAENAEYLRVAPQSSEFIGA

[8] = target: Follistatin-related protein 3 (Homo sapiens) (UniProt O95633); assay: compounds binding follistatin-related protein 3 – biochemical, small-molecule microarray, 635 nm fluorescence, primary screen (AID 1105); conditions: FSTL3 binding, higher = more signal;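 further: score merges emission near 667 nm and signal to noise per printed spot across three slides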
Chain of Follistatin-related protein 3 (Homo sapiens) (O95633 whole entry, looked up): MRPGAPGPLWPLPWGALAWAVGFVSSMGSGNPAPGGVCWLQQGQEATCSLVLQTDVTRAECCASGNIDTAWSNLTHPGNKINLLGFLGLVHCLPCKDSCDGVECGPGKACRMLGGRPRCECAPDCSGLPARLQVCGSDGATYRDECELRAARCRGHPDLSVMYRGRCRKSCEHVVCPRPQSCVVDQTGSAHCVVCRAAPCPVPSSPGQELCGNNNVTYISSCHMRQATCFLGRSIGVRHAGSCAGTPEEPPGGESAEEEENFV

[9] = target: Dickkopf-related protein 1 (Homo sapiens) (UniProt O94907); assay: small molecules binding DKK1 protein – biochemical, small-molecule microarray, 635 nm fluorescence scan, primary screen (AID 1106); conditions: higher = more signal;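 further: score merges emission near 667 nm with signal to noise over three replicate slides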
Chain of Dickkopf-related protein 1 (Homo sapiens) (O94907 whole entry, looked up): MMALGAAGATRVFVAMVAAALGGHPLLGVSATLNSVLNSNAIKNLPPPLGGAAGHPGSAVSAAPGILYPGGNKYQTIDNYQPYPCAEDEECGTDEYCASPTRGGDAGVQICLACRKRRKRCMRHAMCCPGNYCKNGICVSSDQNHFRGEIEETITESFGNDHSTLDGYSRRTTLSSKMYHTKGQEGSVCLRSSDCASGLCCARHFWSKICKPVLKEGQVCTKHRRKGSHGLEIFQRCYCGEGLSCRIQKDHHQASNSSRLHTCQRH

[10] = system: Inhibin beta A chain (activin A); assay: small molecules binding activin A – biochemical, small-molecule microarray, 635 nm fluorescence scan, primary screen (AID 1107); conditions: INHBA, higher = more signal;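 further: mouse activin A protein probed at 4.33 µg/mL on printed slides; score merges bound-protein fluorescence near 667 nm with spot signal-to-noise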

Structure (SMILES)	composite z-score [1]	composite z-score [2]	composite z-score [3]	z-score [4]	composite z-score [5]	composite z-score [6]	composite z-score [7]	composite z-score [8]	composite z-score [9]	composite z-score [10]
CC(C)(C)N1C(=O)[C@H]2[C@H]3[C@H](O)[C@H](O)CC(=NOCc4ccccc4)[C@@H]3CC[C@H]2C1=O	0.616	-0.192	0.24	-1.07 (inactive)	0.97	0.535	0.455	0.988	1.59	0.528
C#CCCCON=C1C[C@@H](O)[C@@H](O)[C@@H]2[C@@H]3C(=O)N(CCC(=O)OCC)C(=O)[C@@H]3CC[C@@H]12	-0.346	1.17	1.51	0.907 (inactive)	-0.0714	-0.493	-0.905	-0.911	-0.908	0.459
CCCNC(=O)[C@@H]1c2ccccc2C(=O)N(Cc2ccccc2Cl)[C@H]1c1ccc(CO)cc1	1.67	0.989	0.846	-0.493 (inactive)	0.619	1.28	0.192	1.34	0.649	0.341
CC(C)[C@H](NC(=O)OC(C)(C)C)[C@@H](O)CC(=O)OC(C)(C)C	-1.02	-0.298	-0.215	-0.566 (inactive)	-0.658	-1.38	-0.664	-0.746	-0.327	0.0055
C[N+](C)(C)CCCCCCNC(=O)[C@@H]1C[C@@H]2C(=O)N3CCC[C@H]3C(=O)N2[C@@H]1c1cccc(OCCO)c1	1.26	-0.303	0.824	-0.739 (inactive)	-0.0327	0.586	0.36	0.476	0.808	1.03
CCN1C(=O)[C@H]2[C@H]3[C@H](O)[C@H](O)CC(=NOCC=C(C)CCC=C(C)C)[C@H]3CC[C@H]2C1=O	0.908	-0.338	-1.31	0.886 (inactive)	1.13	1.17	1.18	1.43	1.74	1.1
O=C1[C@H]2[C@H]3[C@H](O)[C@H](O)CC(=NOCc4ccccc4)[C@@H]3CC[C@H]2C(=O)N1C1CCCCC1	0.991	-0.28	0.218	0.568 (inactive)	-0.069	-0.0273	0.0374	-0.0832	-0.484	-0.28
CC(C)NC(=O)[C@@H]1c2ccccc2C(=O)N(CC23CC4CC(CC(C4)C2)C3)[C@H]1c1ccc(CO)cc1	1.45	0.171	0.46	-1.21 (inactive)	0.596	1.23	0.582	1.28	0.651	0.43
N#Cc1ccc(NN2C(C(O)c3cccc4ccccc34)C=CC3C(=O)N(c4ccccc4)C(=O)C32)cc1 (stereo not given)	0.582	0.687	1.14	1.27 (inactive)	0.899	0.676	0.316	0.898	-0.203	0.478
COc1ccc(-c2nc3c(c4c2C[C@H](C)OC4)CN(CCC(C)C)CC3)cc1	0.785	-0.0348	-0.514	0.386 (inactive)	1.02	1.08	0.472	1	0.388	-0.296
CC(=O)OC[C@H]1O[C@H](CC=NOC[C@@H](C)[C@H](OCc2ccccc2)C(C)C)C=C[C@@H]1OC(C)=O	-0.15	-0.262	-0.478	0.955 (inactive)	-0.17	0.1	0.0284	0.523	0.169	-0.0543
C#CCCCON=C1C[C@@H](O)[C@@H](O)[C@@H]2[C@@H]3C(=O)N(c4cccc(Oc5ccccc5)c4)C(=O)[C@@H]3CC[C@@H]12	0.632	-0.178	0.0505	-0.417 (inactive)	0.985	0.548	0.213	0.802	-0.0498	-0.211
CC(C)NC(=O)[C@@]1(C)c2ccccc2C(=O)N(Cc2cc(F)cc(C(F)(F)F)c2)[C@H]1c1ccc(CO)cc1	0.442	0.574	0.384	-0.0501 (inactive)	1.27	0.917	0.655	0.57	-0.12	0.858
